# Inconclusive results are not listed. A call without a number means that no potency is given here. Activity calls are given as the source filed them. Calls follow the shape of the dose curve; as a rule, active = well fitted curve in the direction sought with a large enough effect; inconclusive = small, poorly fitted or top-dose-only effect, or another doubt; inactive = no such curve, though single readings can be large; an effect the other way counts as inactive or inconclusive.
# Key:
# [1] = tested on: MKL-2; experiment: qHTS assay to identify novel small-molecules to repurpose for Merkel cell carcinoma treatment (AID 1296009); conditions: MCC and control cell lines, CellTiter-Glo viability, 72 h; series mostly up to 46 µM; also: nearly all actives have a fitted effect of over 60% in size; also: potency is read from the fitted curve at half-maximal effect
# Method in brief: (§1)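 qHTS format: cells treated with library compounds in DMSO across 8 (NPC) or 11 (MIPE) concentrations. Readout after 72 hr at 37 degree celsius was CellTiter-Glo luminescence.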
# [2] = tested on: UISO; experiment: as above; conditions: MCC and control cell lines, CellTiter-Glo viability, 72 h; series mostly up to 46 µM
# Method in brief: as §1
# [3] = tested on: WaGa; experiment: as above; conditions: MCC and control cell lines, CellTiter-Glo viability, 72 h; series mostly up to 46 µM
# Method in brief: as §1
# [4] = tested on: NIH3T3; experiment: as above; conditions: MCC and control cell lines, CellTiter-Glo viability, 72 h; at 44.8 µM (top of the series) unless noted
# Method in brief: as §1
# [5] = tested on: C33A; experiment: Primary qHTS to identify gynecologic anti-cancer compounds using libraries of approved drugs and bioactive compounds (AID 1345084); conditions: Gynecologic cancer cell panel viability, ATPlite luminescence, 48 h; series mostly up to 57.5 µM; also: nearly all actives have a fitted effect of over 55% in size
# Method in brief: (§2)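 Five-point cytotoxicity, 48 h drug exposure at 37 C, 5% CO2, on cells seeded 16 h beforehand. ATP content read by ATPlite luminescence.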
# [6] = tested on: CAOV3; experiment: as above; conditions: Gynecologic cancer cell panel viability, ATPlite luminescence, 48 h; series mostly up to 57.5 µM
# Method in brief: as §2
# [7] = tested on: CASKI; experiment: as above; conditions: Gynecologic cancer cell panel viability, ATPlite luminescence, 48 h; series mostly up to 57.5 µM
# Method in brief: as §2
# [8] = tested on: Es-2; experiment: as above; conditions: Gynecologic cancer cell panel viability, ATPlite luminescence, 48 h; series mostly up to 57.5 µM
# Method in brief: as §2
# [9] = tested on: HeLa; experiment: as above; conditions: Gynecologic cancer cell panel viability, ATPlite luminescence, 48 h; series mostly up to 57.5 µM
# Method in brief: as §2
# [10] = tested on: Hek293T; experiment: as above; conditions: Gynecologic cancer cell panel viability, ATPlite luminescence, 48 h, control line for the selectivity index; series mostly up to 57.5 µM
# Method in brief: as §2
Structure (SMILES),Potency [1],Potency [2],Potency [3],outcome [4],Potency [5],Potency [6],Potency [7],Potency [8],Potency [9],Potency [10]
COc1cc2ncnc(Nc3ccc(F)c(Cl)c3)c2cc1NC(=O)C=CCN1CCCCC1,3.72 µM (active),,,,,,,,,
COC(=O)C[C@](O)(CCCC(C)(C)O)C(=O)O[C@@H]1C(OC)=C[C@]23CCCN2CCc2cc4c(cc2[C@H]13)OCO4,inactive,inactive,inactive,,,,,,,
Cc1cn2cc(C(=O)N(C)CCO)cc(N[C@@H]3CCOc4cccc(C)c43)c2n1,inactive,,inactive,inactive,inactive,inactive,inactive,inactive,inactive,inactive
CC1COC2(CCN(c3nc(=O)c4cc(C(F)(F)F)cc([N+](=O)[O-])c4s3)CC2)O1 (configuration not stated),inactive,inactive,inactive,inactive,inactive,,inactive,inactive,inactive,inactive
CC(C)c1ccc(Cn2ccc3c4c(N)nc(NC5CC5)nc4ccc32)cc1,4.18 µM (active),14.8 µM (active),9.35 µM (active),,,,,,,
N#Cc1c(O)c2c(-c3ccc(-c4ccccc4O)cc3)csc2[nH]c1=O,inactive,inactive,inactive,inactive,inactive,inactive,inactive,inactive,inactive,inactive
CC(C)(C)c1cc(C(C)(C)C)c(NC(=O)c2c[nH]c3ccccc3c2=O)cc1O,inactive,inactive,inactive,inactive,,,,,,
CN1c2cc(O)c(N=NC(N)=O)cc2CC1S(=O)(=O)O (configuration not stated),inactive,inactive,inactive,inactive,,,,,,
C[C@H]1C[C@@H]2[C@@H]([C@@H](O)C[C@@]3(C)[C@H]2CC[C@]3(O)C(=O)CO)[C@@]2(C)C=CC(=O)C=C12,inactive,inactive,inactive,inactive,,,,,,

# Reference: PubChem BioAssay (NCATS)
